Bioassay records deposited in PubChem BioAssay by National Center for Advancing Translational Sciences (NCATS).
An excerpt weighted towards active compounds, which were near 7.3% of everything screened.
Rab9 promoter act: Rab9 promoter activation | actives 2.8% (n = 320,000) | Huh7 Rab9 promoter-luciferase reporter, luminescence, 24 h | Potency, µM (series often up to 9.22 µM), for the others: at the top dose activation, negative = inhibition, hits mostly activators; further: % of control where 0% means no effect; nearly all actives have a fitted effect of over 60% in size
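Promoter activation is measured as luciferase luminescence in Huh7 cells stably transfected with a Rab9 promoter–luciferase construct, following 24 h compound exposure at 37 °C and 10 min reagent incubation at ambient temperature.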
NPC1 promoter act: NPC1 promoter activation | actives 2.4% (n = 320,000) | Huh7 NPC1 promoter luciferase reporter, 24 h | Potency, µM (highest dose often 9.22 µM), without a hit: at the top dose activation, most hits filed as activators; further: % of control where 0% means no effect; nearly all actives have a fitted effect of over 60% in size
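Quantitative HTS used a cell-based reporter: Huh7 cells stably bearing the NPC1 promoter upstream of luciferase were treated with compounds for 24 h, and promoter activation was read as luminescence.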
SMN2 splice enh: enhancers of SMN2 splice variant expression; HEK293 SMN2-luciferase splicing reporter, luminescence, 30-36 h; Potency, µM (top dose mostly 46.1 µM), inactives show at the highest dose activity change, positive = activation, usual class: activators; actives 2.8% (n = 210,000); further: % of control where 0% means no effect; nearly all actives have a fitted effect of over 55% in size
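HEK293 cells carry an SMN2 […]–luciferase reporter in which exon 7 inclusion puts luciferase in frame. Cells were plated 10-12 h before compound addition, then incubated 30-36 h at 37C. ONE-Glo luminescence was read; sodium butyrate at 4.5 mM final served as control.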
FLuc counter: inhibits or activates purified firefly luciferase, miR-21 counter-screen. Potency, µM (series often up to 57.5 µM), for inactives: at the highest dose activity change, negative = inhibition, hits mostly inhibitors. P08659. actives 6.9% (n = 360,000). purified FLuc, Km substrates, luminescence inhibition;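 further: plate controls were vehicle for no effect and reference inhibitor for full effect; nearly all actives have a fitted effect of over 55% in size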
Target sequence (P08659 whole entry, looked up): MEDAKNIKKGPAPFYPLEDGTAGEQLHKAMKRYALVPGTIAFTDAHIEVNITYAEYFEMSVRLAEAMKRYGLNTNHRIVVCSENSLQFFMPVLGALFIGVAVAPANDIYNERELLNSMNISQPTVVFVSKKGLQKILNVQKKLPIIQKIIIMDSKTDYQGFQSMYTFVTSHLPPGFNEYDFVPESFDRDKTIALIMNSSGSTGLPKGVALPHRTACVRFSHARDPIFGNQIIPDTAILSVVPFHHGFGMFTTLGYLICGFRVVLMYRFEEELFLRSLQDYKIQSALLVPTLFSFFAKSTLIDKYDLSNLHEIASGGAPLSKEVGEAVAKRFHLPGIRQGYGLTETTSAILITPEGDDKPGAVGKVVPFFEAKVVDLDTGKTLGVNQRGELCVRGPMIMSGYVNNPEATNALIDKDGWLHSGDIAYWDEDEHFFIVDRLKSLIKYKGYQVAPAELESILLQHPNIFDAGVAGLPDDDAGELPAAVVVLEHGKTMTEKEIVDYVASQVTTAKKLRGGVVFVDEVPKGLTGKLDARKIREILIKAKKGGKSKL
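Biochemical qHTS of compounds, final roughly 60 µM downward over six points, against 10 nM purified firefly luciferase using Km concentrations of substrates (10 uM D-luciferin, 10 uM ATP) in Tris acetate pH 7.5 buffer; luminescence output.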
KinaseGlo FLuc: counter-screen: inhibitors of Kinase-Glo firefly luciferase | Kinase-Glo luciferase, ATP luminescence, 8 min | Potency, µM (highest dose often 38.3 µM), inactives show at the highest dose activity change, negative = inhibition, usual class: inhibitors | actives 0.28% (n = 200,000); further: on the % scale 0 is the no-effect control and ±100 the full control effect; nearly all actives have a fitted effect of over 60% in size
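Light output from Kinase-Glo luciferase with luciferin and 10 uM ATP in 50 mM imidazole pH 7.2, KCl, MgCl2, Tween 20, BSA; compound pin-delivered, 8-min ambient incubation, then luminescence read.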
ELG1 genotox: induces genotoxicity in HEK293T cells with luciferase-tagged ELG1 | HEK293T ELG1-luciferase reporter, luminescence, 16 h | Potency, µM (titrated, usually from 46 µM), for the others: at the top dose activity change, positive = activation, usual class: activators | actives 1.3% (n = 330,000) | AID 504466; further: % of control where 0% means no effect; nearly all actives have a fitted effect of over 60% in size
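Luminescence read-out: rising ELG1-luciferase signal, reflecting elevated ELG1 protein under genetic stress, flags genotoxic compounds. Cells were treated for 16 hr at 37 °C before ONE-Glo detection.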
Starred values were filed as active, the others as inactive; ? = inconclusive; . = no result given; [ ] = remark or other dose. The call rests on the fitted dose curve; in most records, active means well fitted curve in the direction sought with a large enough effect; inconclusive means small, poorly fitted or top-dose-only effect, or another doubt; inactive means no such curve, though single readings can be large; an effect the other way counts as inactive or inconclusive. Potency means the concentration at half of the fitted maximal effect.

SMILES	Rab9 promoter act	NPC1 promoter act	SMN2 splice enh	FLuc counter	KinaseGlo FLuc	ELG1 genotox
CCN(CC(=O)Nc1ccc(NC(C)=O)cc1)C(=O)Cc1c(Cl)cccc1Cl	2%	-3%	.	0%	.	-1%
O=C(CSc1ncccc1C(=O)O)Nc1ccc2c(c1)OCCO2	0%	7%	.	11µM*	.	0%
CN(CCC#N)C(=O)COC(=O)c1c2c(nc3ccccc13)/C(=C/c1ccco1)CC2	?	?	22µM*	11µM*	-12%	8%
CCc1ccc(C(=O)COC(=O)c2cncc(Br)c2)cc1	-7%	-4%	-19%	15µM*	-2%	-5%
O=C(CN(Cc1cccs1)S(=O)(=O)c1ccc(S(=O)(=O)N2CCCCC2)cc1)Nc1ccccc1	-1%	-6%	-5%	1%	1%	6%
COc1cc(/C=C(\C#N)c2nc3ccc(C)cc3[nH]2)c([N+](=O)[O-])cc1OC	-1%	-1%	-25%	-5%	-4%	-1%
Cc1cccc(C(=O)Nc2cccc3cccnc23)c1	3.2µM*	4µM*	.	21µM*	.	14%
COc1ccc(C(=O)Nc2ccc3ccccc3c2)cc1	?	0.089µM*	.	0.19µM*	.	0.46µM*
COC(=O)c1c(NC(=O)CSc2nnnn2-c2ccccc2)sc2c1CCC(C(C)(C)C)C2 (stereo unspecified)	-2%	-4%	8%	1%	-4%	-2%
O=C(Nc1ccccn1)c1cccc(S(=O)(=O)N2CCCc3ccccc32)c1	-5%	-3%	.	-2%	.	-3%
Cc1cc(C(=O)OCC(=O)N2CC(=O)Nc3ccccc32)c(C)n1-c1ccc(F)cc1	-6%	-1%	-73%	3%	6%	0%
COc1ccc(NC(=O)c2ccc(C(=O)Nc3ccc(OC)cc3OC)cc2)c(OC)c1	-1%	-2%	-13%	-3%	0%	?
Cc1ccc(S(=O)(=O)Oc2ccc(/C=C(/NC(=O)c3ccccc3)C(=O)O)cc2)cc1	-10%	-9%	-15%	?	-1%	0%
C/C(N)=C(/C#N)C(=O)CSc1nncn1-c1ccccc1	-2%	2%	5%	-2%	2%	0%
CC(C)n1cnc2cc(NC(=O)c3ccco3)ccc21	1.8µM*	1.1µM*	.	11µM*	.	?
O=C(NN=C1CCCC1)c1sc2ccccc2c1Cl	4%	0%	-14%	?	2%	-4%
CC(C)NC(=O)c1cc(-c2ccc3c(c2)OCO3)on1	0.63µM*	0.56µM*	.	3.8µM*	.	?
O=C(COc1ccc2ccccc2c1)Nc1nccs1	0.35µM*	0.5µM*	.	0.6µM*	-19%	?
COc1cccc(C(=O)Nc2nc(-c3nnn(-c4cccc(Cl)c4C)c3C)ns2)c1	.	.	.	12µM*	.	.
COc1ccccc1C(c1nnnn1Cc1ccco1)N1CCN(c2cccc(C)c2C)CC1 (stereo unspecified)	-12%	-11%	-27%	5%	3%	-9%
COc1ccc(C(=O)Nc2cccc(C(=O)N3CCN(C)CC3)c2)cc1	?	?	?	-10%[2.3 µM]	1%	7%
Cc1ccc(Cn2nc(-c3ccccc3)nc2-c2ccccc2)cc1	3.5µM*	?	?	15µM*	-25%	?
CCc1ccc(OCC(=O)Nc2ccc3c(c2)OCCO3)cc1	0%	3%	.	19µM*	.	15%
C/C(=C\C(=O)Nc1nccs1)c1ccccc1	.	.	?	9.5µM*	7%	.
O=c1[nH]c(=O)c2nnc(N/N=C\c3ccc(O)cc3)nc2[nH]1	0%	-2%	3%	-2%	-2%	13%
SMILES	Rab9 promoter act	NPC1 promoter act	SMN2 splice enh	FLuc counter	KinaseGlo FLuc	ELG1 genotox
CCCCN(C(=O)CSc1nnnn1C)c1c(N)n(Cc2ccccc2)c(=O)[nH]c1=O	-4%	-3%	.	5%	.	0%
CCc1noc(C)c1C(=O)Nc1nc2ccc(F)cc2s1	?	?	.	17µM*	.	9%
COc1cccc(NC(=O)/C=C/c2ccccc2[N+](=O)[O-])c1	4µM*	?	3.2µM*	5.4µM*	-27%	?
CCOc1ncccc1C(=O)OCC(=O)N1CCN(S(=O)(=O)c2ccccc2)CC1	4%	0%	5%	1%	-7%	1%
Cc1c(CCC(=O)O)c(=O)oc2cc3occ(-c4ccc(F)cc4)c3cc12	-3%	-3%	?	?	3%	3%
CCCCCN(C(=O)CCC(=O)OCC(=O)c1ccc(CCC)cc1)c1c(N)n(CCCC)c(=O)[nH]c1=O	-1%	1%	.	2.7µM*	.	-6%
CCC(NC(=O)c1ccccc1NC(=O)C(C)(C)C)C(=O)N1CCCC1 (stereo unspecified)	-6%	2%	.	0%	.	-2%
Nc1sccc1C(=O)c1ccc(Cl)cc1	?	28%	28%	?	-3%	11µM*
O=S1(=O)N=C(Nc2ccc(N3CCOCC3)c(Cl)c2)c2ccccc21	3.5µM*	?	13µM*	5.4µM*	2%	?
O=C(Nc1nc(-c2ccc(Br)cc2)cs1)c1cccnc1	-11%	-11%	-17%	1%	2%	15%
Cc1ccc(OCc2cc(C(=O)Nc3ccccc3)oc2C)cc1	17%	22%	7%	19µM*	-7%	?
CCCCNC(=S)NNC(=O)c1csc(C(C)C)c1	?	-2%	19%	-18%	0%	7%
CCNc1oc(-c2cccc3ccccc23)nc1C#N	.	.	-4%	?	1%	.
CCN(CC)c1ccc(O)c(C=Nc2ccc(C)c(C)c2)c1	?	26%	5%	3.4µM*	1%	?
CCC(=O)NCCc1nc2cc(NC(=O)c3ccccc3OC)ccc2n1C	29%	23%	.	21µM*	-8%	?
Cc1cc(NC(=O)c2ccc([N+](=O)[O-])cc2)no1	?	?	.	-18%	.	?
Cc1c(C(=O)O)cccc1-c1ccc(/C=C2\SC(=O)NC2=O)o1	19%	15%	.	5.4µM*	.	-4%
CN(C)c1ccc(/C=N/NC(=O)c2sccc2-n2cccc2)cc1	4µM*	?	20%	?	0%	-1%
CCc1ccc2oc(-c3cccc(NC(=O)c4ccc(-c5cccc([N+](=O)[O-])c5)o4)c3)nc2c1	.	.	?	2.7µM*	.	.
COc1ccc2c(c1)O[C@@H](c1ccc3c(c1)OCO3)[C@H](O)C2=O	.	.	20µM*	.	-1%	.
O=C(N/N=C\c1ccc(Cl)s1)c1cccs1	?	25%	2%	17µM*	14%	-2%
COC(=O)c1c(-c2cccnc2)csc1NC(=O)c1cc(C)on1	1.8µM*	2µM*	11µM*	6µM*	-6%	?
Fc1ccc(/C=N/Nc2cc(N3CCOCC3)ncn2)cc1	?	?	.	?	.	17%
